The structures appear in SMILES notation.

For test [1], the target named is T1, Inhibitor of nuclear factor kappa-B kinase subunit epsilon (Homo sapiens) (UniProt Q14164).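 Also: reported values are averaged percent inhibition figures against human IKKε.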
T1 sequence (whole entry): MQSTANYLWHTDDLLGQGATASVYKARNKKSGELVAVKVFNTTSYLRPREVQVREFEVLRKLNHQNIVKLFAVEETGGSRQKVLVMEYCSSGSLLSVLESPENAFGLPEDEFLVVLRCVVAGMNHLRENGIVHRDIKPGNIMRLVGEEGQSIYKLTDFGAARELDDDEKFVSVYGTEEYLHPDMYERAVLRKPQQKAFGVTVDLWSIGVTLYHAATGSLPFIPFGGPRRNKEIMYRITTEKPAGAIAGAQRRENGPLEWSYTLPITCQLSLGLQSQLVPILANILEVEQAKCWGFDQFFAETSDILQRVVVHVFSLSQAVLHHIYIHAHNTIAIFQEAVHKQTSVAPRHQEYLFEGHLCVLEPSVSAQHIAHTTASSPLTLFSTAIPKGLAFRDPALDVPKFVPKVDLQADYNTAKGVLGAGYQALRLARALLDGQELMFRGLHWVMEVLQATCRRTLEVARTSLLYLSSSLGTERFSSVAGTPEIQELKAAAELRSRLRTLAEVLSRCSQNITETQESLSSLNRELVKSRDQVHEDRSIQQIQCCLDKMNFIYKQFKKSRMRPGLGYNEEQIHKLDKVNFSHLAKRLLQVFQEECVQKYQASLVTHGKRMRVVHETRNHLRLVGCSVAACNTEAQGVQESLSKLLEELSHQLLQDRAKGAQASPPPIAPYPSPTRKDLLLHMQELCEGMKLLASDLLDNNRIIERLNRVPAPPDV
The conditions noted are these: at 1 µM.

Test [2] deals with T2, Serine/threonine-protein kinase Nek1 (Homo sapiens) (UniProt Q96PY6).
T2 sequence (whole entry): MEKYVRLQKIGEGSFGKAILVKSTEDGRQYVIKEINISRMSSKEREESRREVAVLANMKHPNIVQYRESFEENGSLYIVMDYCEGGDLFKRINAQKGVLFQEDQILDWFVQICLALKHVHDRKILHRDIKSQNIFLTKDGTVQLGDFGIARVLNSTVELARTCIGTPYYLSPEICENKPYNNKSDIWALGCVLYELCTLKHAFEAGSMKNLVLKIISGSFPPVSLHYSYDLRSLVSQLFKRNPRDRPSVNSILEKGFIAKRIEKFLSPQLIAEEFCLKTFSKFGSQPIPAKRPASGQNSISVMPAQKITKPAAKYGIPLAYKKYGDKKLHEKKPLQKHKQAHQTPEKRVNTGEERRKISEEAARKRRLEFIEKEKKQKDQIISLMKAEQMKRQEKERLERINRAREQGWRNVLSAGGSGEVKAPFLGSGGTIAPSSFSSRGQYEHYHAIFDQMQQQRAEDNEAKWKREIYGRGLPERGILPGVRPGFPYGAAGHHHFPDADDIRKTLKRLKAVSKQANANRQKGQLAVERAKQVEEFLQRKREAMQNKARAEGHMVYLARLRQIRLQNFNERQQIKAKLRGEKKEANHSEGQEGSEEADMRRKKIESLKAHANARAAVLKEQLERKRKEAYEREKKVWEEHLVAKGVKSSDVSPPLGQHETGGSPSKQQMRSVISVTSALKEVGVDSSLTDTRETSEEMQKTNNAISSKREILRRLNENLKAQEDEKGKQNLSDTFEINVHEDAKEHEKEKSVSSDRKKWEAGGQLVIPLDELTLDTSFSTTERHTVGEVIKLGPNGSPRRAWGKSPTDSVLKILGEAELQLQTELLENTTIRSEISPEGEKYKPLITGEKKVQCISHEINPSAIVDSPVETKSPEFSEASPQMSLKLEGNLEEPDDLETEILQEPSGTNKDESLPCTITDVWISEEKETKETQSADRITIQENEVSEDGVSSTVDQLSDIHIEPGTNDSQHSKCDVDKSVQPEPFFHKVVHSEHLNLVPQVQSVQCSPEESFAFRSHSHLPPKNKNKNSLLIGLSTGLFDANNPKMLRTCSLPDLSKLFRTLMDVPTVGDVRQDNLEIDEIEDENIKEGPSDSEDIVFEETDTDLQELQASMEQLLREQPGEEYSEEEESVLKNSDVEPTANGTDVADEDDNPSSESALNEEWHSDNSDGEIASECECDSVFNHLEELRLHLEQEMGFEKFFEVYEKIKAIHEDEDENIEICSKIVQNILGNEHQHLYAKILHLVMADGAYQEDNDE
Particulars: at 0.1 µM.

For test [3], the target named is T2, Serine/threonine-protein kinase Nek1 (Homo sapiens). Particulars: at 1 µM.
Test [4] deals with T3, Serine/threonine-protein kinase Nek2 (Homo sapiens) (UniProt P51955).
T3 sequence (whole entry): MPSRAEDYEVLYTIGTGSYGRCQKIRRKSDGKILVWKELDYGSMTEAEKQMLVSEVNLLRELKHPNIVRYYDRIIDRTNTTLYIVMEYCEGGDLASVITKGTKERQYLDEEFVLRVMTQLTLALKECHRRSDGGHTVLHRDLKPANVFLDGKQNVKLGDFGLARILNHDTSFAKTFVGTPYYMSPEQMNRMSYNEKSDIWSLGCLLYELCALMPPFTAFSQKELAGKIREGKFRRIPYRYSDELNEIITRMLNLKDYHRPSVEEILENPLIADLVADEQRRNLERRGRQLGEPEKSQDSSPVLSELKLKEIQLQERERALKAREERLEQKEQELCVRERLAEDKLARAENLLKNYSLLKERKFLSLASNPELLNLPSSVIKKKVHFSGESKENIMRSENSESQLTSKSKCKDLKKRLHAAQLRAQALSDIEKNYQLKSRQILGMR
Particulars: at 0.1 µM.

The target in test [5] is T3, Serine/threonine-protein kinase Nek2 (Homo sapiens). The conditions noted are these: at 1 µM.
Test [6] concerns the target Serine/threonine-protein kinase Nek6 (Homo sapiens) (UniProt Q9HC98). Particulars: at 0.1 µM.
Test [7] has the same target. Particulars: at 1 µM.
The target in test [8] is Serine/threonine-protein kinase Nek7 (Homo sapiens) (UniProt Q8TDX7). The conditions noted are these: at 0.1 µM.
Test [9] has the same target. The conditions noted are these: at 1 µM.
Test [10] addresses T4, Serine/threonine-protein kinase Nek9 (Homo sapiens) (UniProt Q8TD19).
T4 sequence (whole entry): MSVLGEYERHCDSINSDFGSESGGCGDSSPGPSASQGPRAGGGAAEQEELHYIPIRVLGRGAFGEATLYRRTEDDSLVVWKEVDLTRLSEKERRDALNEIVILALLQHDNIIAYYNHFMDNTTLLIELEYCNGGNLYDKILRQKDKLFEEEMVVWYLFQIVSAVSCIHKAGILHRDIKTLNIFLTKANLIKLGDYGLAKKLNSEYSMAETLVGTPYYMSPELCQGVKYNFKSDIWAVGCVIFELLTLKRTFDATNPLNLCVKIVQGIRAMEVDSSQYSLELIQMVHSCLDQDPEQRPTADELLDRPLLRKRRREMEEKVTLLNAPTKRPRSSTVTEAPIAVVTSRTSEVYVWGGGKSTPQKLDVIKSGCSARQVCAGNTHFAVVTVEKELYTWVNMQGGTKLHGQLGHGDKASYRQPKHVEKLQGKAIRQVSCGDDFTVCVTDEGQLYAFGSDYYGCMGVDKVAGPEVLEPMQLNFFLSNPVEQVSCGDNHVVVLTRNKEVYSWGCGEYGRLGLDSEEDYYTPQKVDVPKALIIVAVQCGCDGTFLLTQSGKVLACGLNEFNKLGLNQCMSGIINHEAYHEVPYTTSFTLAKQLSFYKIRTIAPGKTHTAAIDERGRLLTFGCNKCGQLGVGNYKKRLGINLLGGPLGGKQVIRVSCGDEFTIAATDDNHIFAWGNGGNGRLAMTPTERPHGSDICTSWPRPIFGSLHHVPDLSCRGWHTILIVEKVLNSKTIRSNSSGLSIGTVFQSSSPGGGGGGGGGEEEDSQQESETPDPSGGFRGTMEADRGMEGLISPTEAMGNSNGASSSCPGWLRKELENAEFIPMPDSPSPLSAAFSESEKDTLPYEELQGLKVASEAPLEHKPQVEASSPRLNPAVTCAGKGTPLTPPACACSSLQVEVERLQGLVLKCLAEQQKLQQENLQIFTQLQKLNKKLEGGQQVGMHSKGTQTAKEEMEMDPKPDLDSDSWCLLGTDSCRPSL
Particulars: at 0.1 µM.

The target in test [11] is T4, Serine/threonine-protein kinase Nek9 (Homo sapiens). The conditions noted are these: at 1 µM.
Test [12] addresses Serine/threonine-protein kinase PLK1 (Homo sapiens) (UniProt P53350). The conditions noted are these: at 0.1 µM.
Test [13] has the same target. The conditions noted are these: at 1 µM.
Test [14] addresses T5, Dual specificity protein kinase TTK (Homo sapiens) (UniProt P33981).
T5 sequence (whole entry): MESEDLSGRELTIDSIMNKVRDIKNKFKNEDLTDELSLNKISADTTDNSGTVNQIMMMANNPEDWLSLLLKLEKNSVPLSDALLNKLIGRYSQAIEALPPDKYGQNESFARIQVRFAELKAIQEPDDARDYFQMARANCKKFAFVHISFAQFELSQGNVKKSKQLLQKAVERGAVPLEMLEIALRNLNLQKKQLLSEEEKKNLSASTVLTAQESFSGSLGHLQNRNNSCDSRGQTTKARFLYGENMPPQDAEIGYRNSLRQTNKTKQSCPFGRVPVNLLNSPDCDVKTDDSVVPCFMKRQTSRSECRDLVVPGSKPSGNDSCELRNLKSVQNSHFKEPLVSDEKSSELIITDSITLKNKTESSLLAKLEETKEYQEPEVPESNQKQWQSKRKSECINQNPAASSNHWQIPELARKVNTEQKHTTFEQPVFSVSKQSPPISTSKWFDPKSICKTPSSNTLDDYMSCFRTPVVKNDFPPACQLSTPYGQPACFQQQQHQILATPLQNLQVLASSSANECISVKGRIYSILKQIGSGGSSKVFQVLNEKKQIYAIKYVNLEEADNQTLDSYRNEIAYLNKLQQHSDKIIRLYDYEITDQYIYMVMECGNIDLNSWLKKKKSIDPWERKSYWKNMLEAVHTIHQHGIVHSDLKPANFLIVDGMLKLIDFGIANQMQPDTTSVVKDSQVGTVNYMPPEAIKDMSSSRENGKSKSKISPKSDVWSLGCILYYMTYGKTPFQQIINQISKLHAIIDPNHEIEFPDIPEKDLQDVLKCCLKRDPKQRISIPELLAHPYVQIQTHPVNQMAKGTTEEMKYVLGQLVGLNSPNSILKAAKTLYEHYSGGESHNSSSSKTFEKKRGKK
The conditions noted are these: at 0.1 µM.

For test [15], the system named is T6, Receptor-type tyrosine-protein kinase FLT3 (Homo sapiens), P36888 [D835Y].
T6 sequence (whole entry): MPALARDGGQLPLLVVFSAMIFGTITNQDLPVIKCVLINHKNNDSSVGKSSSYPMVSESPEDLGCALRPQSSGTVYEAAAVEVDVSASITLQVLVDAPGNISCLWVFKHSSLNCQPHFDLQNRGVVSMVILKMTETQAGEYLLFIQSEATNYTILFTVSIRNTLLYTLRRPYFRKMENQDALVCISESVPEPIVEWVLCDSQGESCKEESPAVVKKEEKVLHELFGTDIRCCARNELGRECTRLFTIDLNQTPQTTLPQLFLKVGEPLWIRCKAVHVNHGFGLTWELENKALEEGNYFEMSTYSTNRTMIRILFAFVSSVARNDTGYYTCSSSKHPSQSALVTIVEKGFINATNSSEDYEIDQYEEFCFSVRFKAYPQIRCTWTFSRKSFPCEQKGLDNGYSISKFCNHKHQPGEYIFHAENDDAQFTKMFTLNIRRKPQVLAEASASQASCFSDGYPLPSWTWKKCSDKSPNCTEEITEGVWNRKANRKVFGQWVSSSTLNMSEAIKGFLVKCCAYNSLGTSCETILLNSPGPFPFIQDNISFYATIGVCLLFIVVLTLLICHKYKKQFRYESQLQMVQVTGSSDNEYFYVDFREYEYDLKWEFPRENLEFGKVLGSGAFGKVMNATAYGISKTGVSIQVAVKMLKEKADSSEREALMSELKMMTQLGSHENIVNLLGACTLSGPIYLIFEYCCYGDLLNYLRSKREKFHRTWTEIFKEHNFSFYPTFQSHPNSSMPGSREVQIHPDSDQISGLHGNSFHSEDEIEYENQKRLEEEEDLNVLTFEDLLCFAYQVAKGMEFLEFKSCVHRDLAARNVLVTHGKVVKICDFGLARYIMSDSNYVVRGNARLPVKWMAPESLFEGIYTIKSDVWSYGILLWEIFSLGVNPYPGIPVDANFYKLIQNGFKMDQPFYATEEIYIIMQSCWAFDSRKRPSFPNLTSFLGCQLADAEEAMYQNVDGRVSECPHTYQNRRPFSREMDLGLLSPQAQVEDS
The conditions noted are these: at 1 µM.

Test [16] addresses Vascular endothelial growth factor receptor 3 (Homo sapiens) (UniProt P35916). The conditions noted are these: at 0.1 µM.
For test [17] the target is unchanged. Particulars: at 1 µM.
The target in test [18] is Macrophage colony-stimulating factor 1 receptor (Homo sapiens) (UniProt P07333). The conditions noted are these: at 0.1 µM.
Test [19] shares this target. The conditions noted are these: at 1 µM.
Test [20] concerns the target Tyrosine-protein kinase Fyn (Homo sapiens) (UniProt P06241). Particulars: at 0.1 µM.

Serine/threonine-protein kinase Nek7 (Homo sapiens), sequence (Q8TDX7 whole entry, looked up): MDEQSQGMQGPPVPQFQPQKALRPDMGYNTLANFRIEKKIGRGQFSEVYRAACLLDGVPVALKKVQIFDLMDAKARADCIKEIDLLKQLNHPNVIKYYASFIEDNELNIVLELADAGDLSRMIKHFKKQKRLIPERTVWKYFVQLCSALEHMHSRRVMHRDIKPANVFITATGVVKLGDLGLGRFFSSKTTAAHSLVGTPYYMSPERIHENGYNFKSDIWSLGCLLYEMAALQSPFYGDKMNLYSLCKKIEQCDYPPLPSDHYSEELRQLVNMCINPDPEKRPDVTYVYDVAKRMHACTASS
Serine/threonine-protein kinase Nek6 (Homo sapiens), sequence (Q9HC98 whole entry): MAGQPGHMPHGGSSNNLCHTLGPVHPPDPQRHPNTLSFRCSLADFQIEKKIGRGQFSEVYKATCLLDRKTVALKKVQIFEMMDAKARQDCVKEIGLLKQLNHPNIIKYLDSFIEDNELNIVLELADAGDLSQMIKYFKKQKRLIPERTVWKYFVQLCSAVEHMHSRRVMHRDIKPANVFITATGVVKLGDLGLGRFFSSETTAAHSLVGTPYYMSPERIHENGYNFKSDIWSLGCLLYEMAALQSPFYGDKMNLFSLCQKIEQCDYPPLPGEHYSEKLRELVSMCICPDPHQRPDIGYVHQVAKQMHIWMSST
Vascular endothelial growth factor receptor 3 (Homo sapiens), sequence (P35916 whole entry): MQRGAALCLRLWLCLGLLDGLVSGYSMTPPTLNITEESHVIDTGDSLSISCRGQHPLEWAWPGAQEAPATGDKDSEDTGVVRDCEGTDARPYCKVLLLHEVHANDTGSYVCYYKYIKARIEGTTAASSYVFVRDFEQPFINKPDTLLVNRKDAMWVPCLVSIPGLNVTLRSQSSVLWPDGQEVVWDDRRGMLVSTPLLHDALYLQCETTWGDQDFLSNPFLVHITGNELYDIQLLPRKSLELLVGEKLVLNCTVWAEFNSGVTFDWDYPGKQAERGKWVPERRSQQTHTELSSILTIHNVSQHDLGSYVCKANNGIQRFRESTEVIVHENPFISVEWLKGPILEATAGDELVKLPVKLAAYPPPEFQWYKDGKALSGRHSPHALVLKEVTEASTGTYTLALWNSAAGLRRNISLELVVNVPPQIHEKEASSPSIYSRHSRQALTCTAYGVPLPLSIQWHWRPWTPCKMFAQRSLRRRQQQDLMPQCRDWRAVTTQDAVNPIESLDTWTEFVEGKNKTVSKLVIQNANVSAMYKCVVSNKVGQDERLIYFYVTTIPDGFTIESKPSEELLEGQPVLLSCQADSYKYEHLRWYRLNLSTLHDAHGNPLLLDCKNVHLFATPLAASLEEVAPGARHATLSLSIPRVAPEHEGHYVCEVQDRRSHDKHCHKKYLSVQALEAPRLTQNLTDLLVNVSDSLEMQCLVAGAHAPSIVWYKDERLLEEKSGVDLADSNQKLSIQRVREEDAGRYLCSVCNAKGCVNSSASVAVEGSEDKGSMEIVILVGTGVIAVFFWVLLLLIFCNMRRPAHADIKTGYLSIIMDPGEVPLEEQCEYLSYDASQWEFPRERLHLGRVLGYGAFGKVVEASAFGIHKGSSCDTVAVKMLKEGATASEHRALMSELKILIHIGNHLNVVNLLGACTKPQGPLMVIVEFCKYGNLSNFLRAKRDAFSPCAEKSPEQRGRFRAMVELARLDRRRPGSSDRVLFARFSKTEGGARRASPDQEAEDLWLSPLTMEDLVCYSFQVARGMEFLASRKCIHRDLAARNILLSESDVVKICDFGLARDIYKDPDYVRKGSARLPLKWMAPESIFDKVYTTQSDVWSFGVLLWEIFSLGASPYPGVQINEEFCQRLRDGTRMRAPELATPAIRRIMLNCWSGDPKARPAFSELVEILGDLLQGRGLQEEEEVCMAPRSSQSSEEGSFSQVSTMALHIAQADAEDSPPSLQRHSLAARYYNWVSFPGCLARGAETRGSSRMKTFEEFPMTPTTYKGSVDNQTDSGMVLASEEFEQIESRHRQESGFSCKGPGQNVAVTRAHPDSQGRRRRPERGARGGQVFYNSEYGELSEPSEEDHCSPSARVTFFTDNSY
Macrophage colony-stimulating factor 1 receptor (Homo sapiens), sequence (P07333 whole entry): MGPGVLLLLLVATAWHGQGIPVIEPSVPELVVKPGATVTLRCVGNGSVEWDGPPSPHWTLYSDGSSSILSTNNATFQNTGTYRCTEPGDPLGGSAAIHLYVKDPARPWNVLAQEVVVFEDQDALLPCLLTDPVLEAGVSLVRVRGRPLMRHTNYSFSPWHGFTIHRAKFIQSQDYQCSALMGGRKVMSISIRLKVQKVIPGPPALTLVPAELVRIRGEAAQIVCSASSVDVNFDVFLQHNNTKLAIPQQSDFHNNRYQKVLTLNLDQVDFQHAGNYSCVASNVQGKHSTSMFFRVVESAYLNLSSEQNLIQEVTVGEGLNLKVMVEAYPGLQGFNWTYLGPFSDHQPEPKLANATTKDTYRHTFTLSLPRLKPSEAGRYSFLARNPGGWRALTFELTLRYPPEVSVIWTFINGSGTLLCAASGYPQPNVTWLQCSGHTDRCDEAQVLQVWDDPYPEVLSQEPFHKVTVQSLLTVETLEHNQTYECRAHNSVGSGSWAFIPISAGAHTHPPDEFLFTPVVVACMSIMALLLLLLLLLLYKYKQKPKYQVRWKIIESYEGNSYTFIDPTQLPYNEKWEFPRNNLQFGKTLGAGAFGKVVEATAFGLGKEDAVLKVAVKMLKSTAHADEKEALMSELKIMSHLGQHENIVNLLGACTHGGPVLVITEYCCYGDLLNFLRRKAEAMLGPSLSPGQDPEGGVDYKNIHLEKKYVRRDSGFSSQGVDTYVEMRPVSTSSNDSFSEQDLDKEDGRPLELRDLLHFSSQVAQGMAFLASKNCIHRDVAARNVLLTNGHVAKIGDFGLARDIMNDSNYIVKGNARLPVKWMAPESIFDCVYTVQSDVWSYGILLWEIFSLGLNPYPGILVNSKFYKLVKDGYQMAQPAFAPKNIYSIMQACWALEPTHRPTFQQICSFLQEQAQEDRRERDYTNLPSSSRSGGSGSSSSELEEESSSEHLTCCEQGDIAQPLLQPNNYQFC
Serine/threonine-protein kinase PLK1 (Homo sapiens), sequence (P53350 whole entry): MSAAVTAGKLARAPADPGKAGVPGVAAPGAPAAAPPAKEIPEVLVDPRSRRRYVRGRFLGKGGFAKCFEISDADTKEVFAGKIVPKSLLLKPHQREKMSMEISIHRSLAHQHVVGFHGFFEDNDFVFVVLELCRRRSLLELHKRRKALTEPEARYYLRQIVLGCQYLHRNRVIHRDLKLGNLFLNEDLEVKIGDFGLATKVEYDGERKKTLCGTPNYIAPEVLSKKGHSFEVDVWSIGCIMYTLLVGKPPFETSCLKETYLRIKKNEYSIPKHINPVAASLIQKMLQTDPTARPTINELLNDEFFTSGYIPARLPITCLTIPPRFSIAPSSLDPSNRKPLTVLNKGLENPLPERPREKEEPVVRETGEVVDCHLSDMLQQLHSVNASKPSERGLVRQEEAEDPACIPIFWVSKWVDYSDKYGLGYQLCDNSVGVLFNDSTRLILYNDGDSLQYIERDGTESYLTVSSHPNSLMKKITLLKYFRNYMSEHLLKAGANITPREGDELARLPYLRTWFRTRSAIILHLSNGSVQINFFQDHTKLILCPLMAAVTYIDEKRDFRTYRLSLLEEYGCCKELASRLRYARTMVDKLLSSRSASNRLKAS
Tyrosine-protein kinase Fyn (Homo sapiens), sequence (P06241 2-537 limits assumed): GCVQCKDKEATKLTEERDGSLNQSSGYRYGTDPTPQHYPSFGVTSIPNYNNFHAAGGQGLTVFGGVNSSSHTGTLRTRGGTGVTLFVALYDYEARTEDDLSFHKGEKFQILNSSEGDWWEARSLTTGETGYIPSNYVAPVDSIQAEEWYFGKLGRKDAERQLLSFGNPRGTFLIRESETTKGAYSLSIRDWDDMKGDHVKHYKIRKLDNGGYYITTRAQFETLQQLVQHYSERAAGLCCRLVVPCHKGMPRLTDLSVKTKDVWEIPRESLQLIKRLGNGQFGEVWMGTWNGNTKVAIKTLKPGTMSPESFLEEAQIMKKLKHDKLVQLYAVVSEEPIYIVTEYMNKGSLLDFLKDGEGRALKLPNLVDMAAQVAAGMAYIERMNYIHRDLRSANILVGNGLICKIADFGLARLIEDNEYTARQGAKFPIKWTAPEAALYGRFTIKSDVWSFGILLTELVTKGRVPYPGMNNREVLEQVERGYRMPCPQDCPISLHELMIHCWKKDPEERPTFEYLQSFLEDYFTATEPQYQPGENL

What is called inhibition is how much of the control response was suppressed. As for `c1ccc(Cc2nc3ccc(Nc4ncnc5ccccc45)cc3[nH]2)cc1`, the inhibition in test [1] is 4.77%; in test [2], 0.8%; in [3], 6.65%; in test [4] it was 4.56%; in [5], 2.85%; in test [6] it was 3.06%. The inhibition was found to be 4.77% in test [7]; 3.7% in test [8]; 3.14% in test [9]; 7.36% in test [10]; 1.93% in test [11]; 2.22% in [12]. The inhibition in [13] came out at 1.76%; in test [14], 5.97%; in test [15] it was 5.06%; in [16], 0.79%; in test [17] it was 2.3%; in test [18], 4.66%. The inhibition came to 5.24% in [19] and 1.56% in [20].

The values are drawn from ChEMBL document CHEMBL1961873, “Compounds: GSK PKIS; Assays: Nanosyn kinase panel” (2012).
